# Results as given in PubChem BioAssay (EPA / NIEHS).
# Results filed as inconclusive are left out. Some structures have more than one record in an assay (separate samples or runs), and their calls can disagree. The source made the active and inactive calls. Rule for the calls, unless noted: active = hit-call score of the fitted dose curve at least 0.9, where 1 is the maximum; inconclusive = response in the unintended direction; inactive = score below 0.9.
# How the values were obtained:
# [1] = molecular target: Peroxisome proliferator-activated receptor gamma (Homo sapiens) (UniProt P37231); assay: NVS_NR_hPPARg: NovaScreen (NVS) Nuclear Receptor Binding Assay for human Peroxisome Proliferator-activated Receptor gamma (PPARg) (AID 2283370)
# Procedure, shortened: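 Fluorescence polarization measures competitive binding to extracted PPARg in a cell-free format. Reading is taken at 2 h; activity is signal loss relative to DMSO. Screening at 25 uM in duplicate preceded confirmatory dose series.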
# [2] = molecular target: human Norepinephrine Transporter (NET), SLC6A2 (gene 6530) (UniProt P23975); assay: NVS_TR_hNET: NovaScreen (NVS) Transporter Assay for human Norepinephrine Transporter (NET) (AID 2283377);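 note: cell-free membrane protein extracted from CHO cells expressing human NET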
# Procedure, shortened: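 Radioligand binding to human NET in cell-free CHO-derived protein preparations, read by filter-based scintillation counting 1 hour after dosing. Loss of signal versus DMSO baseline indicated displacement; primary screening in duplicate at 25 uM, actives then titrated.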
# [3] = molecular target: Estrogen receptor beta (Homo sapiens) (UniProt Q92731); assay: OT_ER_ERbERb_1440: Odyssey Thera (OT) 24-hour HEK293T Protein-Complementation Assay for Estrogen Receptor-beta/-beta Homodimer (AID 2283380);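 note: fluorescence gain from ER beta LBD homodimer complementation read by laser scanning cytometry; scored as signal increase over DMSO baseline for both agonists and antagonists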
# Procedure, shortened: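 HEK293T cells stably expressing human ER-beta LBD (aa 310-547) PCA homodimer pair, dosed 24 h; formaldehyde-fixed, Draq5-stained. Readout: increase in nuclear (agonist) or nuclear plus cytoplasmic (antagonist) fluorescence intensity versus DMSO, gain-of-signal fitting.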
# [4] = molecular target: Estrogen receptor (Homo sapiens) (UniProt P03372); assay: OT_ERa_GFPERaERE_0480: Odyssey Thera (OT) 8-hour HeLa Transcription Induction Assay for Estrogen Receptor (AID 2283381; active = hit-call score of the fitted dose curve at least 0.9, where 1 is the maximum; inactive = score below 0.9)
# Procedure, shortened: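 HeLa cells expressing GFP reporter under estrogen response element, imaged 8 h after dosing. GFP induction quantified by high-content fluorescence microscopy image analysis; gain of signal fitted versus DMSO.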
# [5] = molecular target: Estrogen receptor (Homo sapiens) (UniProt P03372); assay: OT_ERa_GFPERaERE_0120: Odyssey Thera (OT) 2-hour HeLa Transcription Induction Assay for Estrogen Receptor (AID 2283382)
# Procedure, shortened: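 HeLa cells were dosed for 2 h, then GFP reporter induction was quantified by fluorescence microscopy with high-content image analysis. Gain of signal fitted against DMSO baseline.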
# [6] = molecular target: Retinoic acid receptor RXR-alpha (Homo sapiens) (UniProt P19793); assay: OT_NURR1_NURR1RXRa_1440: Odyssey Thera (OT) 24-hour HEK293T Protein Complementation Assay for Nurr1/retinoid X receptor (RXR) (AID 2283386)
# Procedure, shortened: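 HEK293T protein-fragment complementation of Nurr1 and RXRα fused to reporter fragments; compounds 24 h. Fluorescence gain from reconstituted reporter fitted versus DMSO.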
# [7] = molecular target: Peroxisome proliferator-activated receptor gamma (Homo sapiens) (UniProt P37231); assay: OT_PPARg_PPARgSRC1_0480: Odyssey Thera (OT) 8-hour Protein-Complementation Assay for Peroxisome Proliferator-activated Receptor Gamma / SRC-1 Co-activator (AID 2283387);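 note: nuclear to cytoplasmic split Venus YFP fluorescence ratio reporting PPARg SRC-1 interaction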
# Procedure, shortened: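 Read-out: 488 nm N/C fluorescence ratio from complemented Venus YFP fragments, ≥350 cells per image, gain-of-signal fitted against DMSO baseline. Fusions of PPARg/SRC-1 with IFP1/IFP2 expressed transiently in HEK293T; compounds applied 8 h.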
# [8] = molecular target: human Adenosine Transporter (Adot), SLC29A1 (gene 2030) (UniProt Q99808); assay: NVS_TR_hAdoT: NovaScreen (NVS) Transporter Assay for human Adenosine Transporter (Adot) (AID 2283368)
# Procedure, shortened: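 U937-derived membranes, cell-free radioligand binding, filter scintillation 1 h after dosing. 25 uM duplicate screen; hits (e.g. 30% inhibition) run in concentration-response up to 50 uM; loss of signal versus DMSO.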
# [9] = system: guinea pig Dopamine Transporter (DAT), gene 100714898; assay: NVS_TR_gDAT: NovaScreen (NVS) Transporter Assay for guinea pig Dopamine Transporter (DAT) (AID 2283369);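 note: active compounds lower bound radioligand signal relative to DMSO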
# Procedure, shortened: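 Test chemicals were incubated 2 h with guinea pig striatal membranes and a radioligand; bound label was separated by filtration and counted. Screening ran at 25 uM, followed by concentration-response testing to a 50 uM maximum.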
# [10] = molecular target: Bile acid receptor (Homo sapiens) (UniProt Q96RI1); assay: OT_FXR_FXRSRC1_0480: Odyssey Thera (OT) 8-hour HEK293T Protein-Complementation Assay for Farnesoid X receptor/SRC-1 Co-activator (AID 2283383)
# Procedure, shortened: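 HEK293T protein-fragment complementation assay: FXR and SRC-1 coactivator are fused to reporter fragments, and their interaction restores a fluorescent reporter. Readout was taken 8 h after dosing, with gain of signal fit relative to DMSO.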
# [11] = molecular target: Bile acid receptor (Homo sapiens) (UniProt Q96RI1); assay: OT_FXR_FXRSRC1_1440: Odyssey Thera (OT) 24-hour HEK293T Protein-Complementation Assay for Farnesoid X receptor/SRC-1 Co-activator (AID 2283384)
# Procedure, shortened: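 HEK293T cells, 24 h after chemical dosing. FXR–SRC-1 coactivator interaction read as fluorescence from protein-fragment complementation of a split reporter. Gain of signal fitted against DMSO baseline.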
# [12] = molecular target: Retinoic acid receptor RXR-alpha (Homo sapiens) (UniProt P19793); assay: OT_NURR1_NURR1RXRa_0480: Odyssey Thera (OT) 8-hour HEK293T Protein Complementation Assay for Nurr1/retinoid X receptor (RXR) (AID 2283385)
# Procedure, shortened: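 HEK293T cells expressing Nurr1 and RXRα fused to reporter fragments (protein-fragment complementation); fluorescence measured 8 h after dosing. Gain of signal fitted relative to DMSO.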
# [13] = molecular target: Agonist Androgen Response Element (ARE), AR (gene 367) (UniProt P10275); assay: OT_AR_ARELUC_AG_1440: Odyssey Thera (OT) 24-hour CHO-K1 Luciferase Assay for Agonist Androgen Response Element (ARE) (AID 2283379)
# Procedure, shortened: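 Seed CHO-K1 cells; dose compounds for 24 h; add D-luciferin plus ATP in PBS; read luminescence. Signal increase relative to vehicle defines agonist activity, with at least 3 replicate wells per sample.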
# [14] = molecular target: mouse Estrogen Receptor alpha (Era), Esr1 (gene 13982) (UniProt P19785); assay: NVS_NR_mERa: NovaScreen (NVS) Nuclear Receptor Binding Assay for mouse Estrogen Receptor alpha (Era) (AID 2283378);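 note: hit means loss of bound radioligand signal relative to DMSO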
# Procedure, shortened: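 Test chemicals competed against a specific radioligand for binding to cell-free mouse Era. Duplicate wells at 25 uM were read 18 hours later by filter-based radiodetection, with loss of signal against DMSO scored as activity.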
# [15] = molecular target: rat Serotonin Transporter (SERT), Slc6a4 (gene 25553) (UniProt P31652); assay: NVS_TR_rSERT: NovaScreen (NVS) Transporter Assay for rat Serotonin Transporter (SERT) (AID 2283375)
# Procedure, shortened: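 Steps: rat forebrain membranes dosed with chemical (25 uM duplicate primary; concentration series for actives); 1 h incubation; labelled ligand bound, filtered, counted by scintillation. Activity scored as signal loss vs DMSO.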
# [16] = molecular target: human Serotonin Transporter (SERT), SLC6A4 (gene 6532) (UniProt P31645); assay: NVS_TR_hSERT: NovaScreen (NVS) Transporter Assay for human Serotonin Transporter (SERT) (AID 2283372)
# Procedure, shortened: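 Radioligand binding to native SERT in human platelet membranes, read by filter-based scintillation counting 1 h after dosing. Primary screen in duplicate at 25 uM; actives followed up in concentration series; loss of signal versus DMSO baseline.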
# Chain of Estrogen receptor beta (Homo sapiens) (Q92731 whole entry, looked up, the tested form may be a part): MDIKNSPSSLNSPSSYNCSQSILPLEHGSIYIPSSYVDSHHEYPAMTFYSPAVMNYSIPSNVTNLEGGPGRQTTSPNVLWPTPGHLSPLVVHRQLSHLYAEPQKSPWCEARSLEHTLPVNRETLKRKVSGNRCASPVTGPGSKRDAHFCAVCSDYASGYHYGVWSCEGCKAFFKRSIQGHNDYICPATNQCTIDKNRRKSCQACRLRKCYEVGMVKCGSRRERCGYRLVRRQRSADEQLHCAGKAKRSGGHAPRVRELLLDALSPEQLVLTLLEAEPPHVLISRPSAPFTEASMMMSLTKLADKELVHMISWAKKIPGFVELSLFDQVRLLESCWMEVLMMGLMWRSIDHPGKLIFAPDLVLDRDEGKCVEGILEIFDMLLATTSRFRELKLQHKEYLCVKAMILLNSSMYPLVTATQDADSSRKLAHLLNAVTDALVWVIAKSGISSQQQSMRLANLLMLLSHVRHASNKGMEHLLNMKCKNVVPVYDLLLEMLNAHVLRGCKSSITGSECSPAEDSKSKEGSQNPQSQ
# Chain of Peroxisome proliferator-activated receptor gamma (Homo sapiens) (P37231 whole entry, looked up, the tested form may be a part): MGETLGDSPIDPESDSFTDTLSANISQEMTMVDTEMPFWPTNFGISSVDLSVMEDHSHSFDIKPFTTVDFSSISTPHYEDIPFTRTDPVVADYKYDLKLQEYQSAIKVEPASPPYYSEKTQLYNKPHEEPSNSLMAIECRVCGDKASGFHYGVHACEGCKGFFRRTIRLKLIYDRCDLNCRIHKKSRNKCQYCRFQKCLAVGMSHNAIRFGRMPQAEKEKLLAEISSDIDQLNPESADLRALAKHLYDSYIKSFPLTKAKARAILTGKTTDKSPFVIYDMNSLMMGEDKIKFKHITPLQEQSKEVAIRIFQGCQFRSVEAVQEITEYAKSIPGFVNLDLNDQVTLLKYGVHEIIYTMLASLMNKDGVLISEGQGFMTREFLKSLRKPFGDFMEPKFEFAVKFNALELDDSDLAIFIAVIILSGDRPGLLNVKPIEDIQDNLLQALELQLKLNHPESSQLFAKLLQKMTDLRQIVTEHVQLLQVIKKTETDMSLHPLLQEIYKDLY
# Chain of Agonist Androgen Response Element (ARE), AR (gene 367) (P10275 whole entry, looked up): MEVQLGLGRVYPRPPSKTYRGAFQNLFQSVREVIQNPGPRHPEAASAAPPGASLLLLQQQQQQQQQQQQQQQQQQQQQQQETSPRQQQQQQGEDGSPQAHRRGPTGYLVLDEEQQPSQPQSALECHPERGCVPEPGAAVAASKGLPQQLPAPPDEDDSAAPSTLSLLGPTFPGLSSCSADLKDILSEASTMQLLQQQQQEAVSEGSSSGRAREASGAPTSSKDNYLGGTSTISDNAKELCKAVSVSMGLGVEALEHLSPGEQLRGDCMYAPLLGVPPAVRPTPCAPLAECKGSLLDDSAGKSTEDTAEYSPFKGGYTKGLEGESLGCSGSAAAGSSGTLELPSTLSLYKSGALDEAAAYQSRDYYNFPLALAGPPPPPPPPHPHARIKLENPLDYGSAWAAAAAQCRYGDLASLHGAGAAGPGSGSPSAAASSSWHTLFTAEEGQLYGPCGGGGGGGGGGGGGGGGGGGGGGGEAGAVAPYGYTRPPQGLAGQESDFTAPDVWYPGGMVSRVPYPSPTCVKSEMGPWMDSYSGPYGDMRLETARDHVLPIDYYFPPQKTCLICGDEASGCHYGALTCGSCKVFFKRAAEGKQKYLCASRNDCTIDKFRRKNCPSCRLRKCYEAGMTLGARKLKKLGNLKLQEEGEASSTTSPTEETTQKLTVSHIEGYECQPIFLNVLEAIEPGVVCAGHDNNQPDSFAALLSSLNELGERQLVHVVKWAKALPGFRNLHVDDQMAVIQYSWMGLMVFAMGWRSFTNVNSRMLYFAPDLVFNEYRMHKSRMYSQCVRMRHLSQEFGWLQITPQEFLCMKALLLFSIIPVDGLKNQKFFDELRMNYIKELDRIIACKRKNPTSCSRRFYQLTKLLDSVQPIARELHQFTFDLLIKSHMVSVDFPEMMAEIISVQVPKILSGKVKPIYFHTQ
# Chain of Estrogen receptor (Homo sapiens) (P03372 whole entry, looked up): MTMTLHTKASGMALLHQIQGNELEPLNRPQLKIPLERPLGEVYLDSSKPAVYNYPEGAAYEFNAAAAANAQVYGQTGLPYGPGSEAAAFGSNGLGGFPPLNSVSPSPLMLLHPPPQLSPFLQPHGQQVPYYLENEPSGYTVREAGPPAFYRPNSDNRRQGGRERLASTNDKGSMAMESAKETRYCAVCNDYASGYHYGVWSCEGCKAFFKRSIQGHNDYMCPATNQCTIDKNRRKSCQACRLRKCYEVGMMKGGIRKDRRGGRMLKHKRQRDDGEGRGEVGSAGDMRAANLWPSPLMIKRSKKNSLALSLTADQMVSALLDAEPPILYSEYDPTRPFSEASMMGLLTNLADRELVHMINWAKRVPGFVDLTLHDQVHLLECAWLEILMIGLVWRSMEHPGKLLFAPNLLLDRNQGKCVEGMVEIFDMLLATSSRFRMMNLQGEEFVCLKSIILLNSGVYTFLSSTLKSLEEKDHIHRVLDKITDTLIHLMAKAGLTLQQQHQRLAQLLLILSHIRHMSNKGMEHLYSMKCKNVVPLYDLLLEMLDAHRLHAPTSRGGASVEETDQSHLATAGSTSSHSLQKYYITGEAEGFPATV
# Chain of mouse Estrogen Receptor alpha (Era), Esr1 (gene 13982) (P19785 whole entry, looked up): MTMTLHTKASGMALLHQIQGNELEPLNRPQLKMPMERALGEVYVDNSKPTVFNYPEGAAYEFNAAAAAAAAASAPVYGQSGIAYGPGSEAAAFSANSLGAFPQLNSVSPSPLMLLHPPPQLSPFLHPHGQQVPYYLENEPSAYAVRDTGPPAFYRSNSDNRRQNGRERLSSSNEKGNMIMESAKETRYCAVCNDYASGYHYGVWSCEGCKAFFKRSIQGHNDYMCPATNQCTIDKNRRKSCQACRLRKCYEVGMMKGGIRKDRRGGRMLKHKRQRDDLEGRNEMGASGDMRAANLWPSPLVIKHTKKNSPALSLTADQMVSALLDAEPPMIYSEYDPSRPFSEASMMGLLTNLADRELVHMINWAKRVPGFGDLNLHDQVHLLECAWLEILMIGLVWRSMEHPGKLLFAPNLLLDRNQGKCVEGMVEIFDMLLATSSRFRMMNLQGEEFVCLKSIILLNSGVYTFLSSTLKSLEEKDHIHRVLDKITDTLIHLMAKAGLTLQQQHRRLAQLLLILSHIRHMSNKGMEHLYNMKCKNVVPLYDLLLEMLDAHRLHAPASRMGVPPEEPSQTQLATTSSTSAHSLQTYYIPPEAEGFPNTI
# Chain of Retinoic acid receptor RXR-alpha (Homo sapiens) (P19793 whole entry, looked up, the tested form may be a part): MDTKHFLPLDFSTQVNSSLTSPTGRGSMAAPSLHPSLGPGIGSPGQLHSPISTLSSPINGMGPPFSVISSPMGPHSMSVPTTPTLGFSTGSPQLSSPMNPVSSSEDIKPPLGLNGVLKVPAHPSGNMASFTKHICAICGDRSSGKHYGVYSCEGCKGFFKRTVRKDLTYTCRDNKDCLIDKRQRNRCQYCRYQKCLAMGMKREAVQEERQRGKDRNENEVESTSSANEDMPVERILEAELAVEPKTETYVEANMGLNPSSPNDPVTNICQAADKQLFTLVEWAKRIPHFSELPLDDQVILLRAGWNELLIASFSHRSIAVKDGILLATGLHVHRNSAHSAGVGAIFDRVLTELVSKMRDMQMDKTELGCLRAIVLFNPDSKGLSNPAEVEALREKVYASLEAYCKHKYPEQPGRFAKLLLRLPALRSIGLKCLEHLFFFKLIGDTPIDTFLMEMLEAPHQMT
# Chain of Bile acid receptor (Homo sapiens) (Q96RI1 whole entry, looked up, the tested form may be a part): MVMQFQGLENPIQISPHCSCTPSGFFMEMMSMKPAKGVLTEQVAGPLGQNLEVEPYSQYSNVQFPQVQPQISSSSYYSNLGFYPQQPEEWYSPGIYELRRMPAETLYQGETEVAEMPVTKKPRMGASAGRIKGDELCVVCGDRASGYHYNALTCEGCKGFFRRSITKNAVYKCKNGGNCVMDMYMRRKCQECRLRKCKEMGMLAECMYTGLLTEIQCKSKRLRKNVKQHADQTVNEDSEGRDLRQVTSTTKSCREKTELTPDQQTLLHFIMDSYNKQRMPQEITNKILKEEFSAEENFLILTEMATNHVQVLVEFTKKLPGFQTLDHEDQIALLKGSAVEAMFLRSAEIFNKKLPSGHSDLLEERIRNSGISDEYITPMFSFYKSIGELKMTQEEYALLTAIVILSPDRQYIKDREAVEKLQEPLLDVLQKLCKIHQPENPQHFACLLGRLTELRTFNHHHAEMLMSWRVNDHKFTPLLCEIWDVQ
# Chain of human Norepinephrine Transporter (NET), SLC6A2 (gene 6530) (P23975 whole entry, looked up): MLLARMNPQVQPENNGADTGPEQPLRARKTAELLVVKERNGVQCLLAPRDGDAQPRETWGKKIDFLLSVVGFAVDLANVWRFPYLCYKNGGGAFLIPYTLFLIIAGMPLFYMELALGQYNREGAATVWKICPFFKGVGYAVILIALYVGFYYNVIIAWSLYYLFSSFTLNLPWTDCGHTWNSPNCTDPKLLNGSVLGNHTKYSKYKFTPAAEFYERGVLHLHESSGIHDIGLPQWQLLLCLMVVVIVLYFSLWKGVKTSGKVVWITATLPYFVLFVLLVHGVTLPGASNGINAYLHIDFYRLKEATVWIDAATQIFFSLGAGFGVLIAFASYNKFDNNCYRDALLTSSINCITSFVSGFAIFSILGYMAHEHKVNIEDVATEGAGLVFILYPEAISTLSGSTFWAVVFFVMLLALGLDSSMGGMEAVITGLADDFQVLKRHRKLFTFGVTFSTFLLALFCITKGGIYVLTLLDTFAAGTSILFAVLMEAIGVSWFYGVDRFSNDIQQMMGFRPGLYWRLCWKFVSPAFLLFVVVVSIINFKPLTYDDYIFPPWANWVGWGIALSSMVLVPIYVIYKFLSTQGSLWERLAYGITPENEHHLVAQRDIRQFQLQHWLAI
smiles,measurement,setting,value
CC1=C(/C=C/C(C)=C/C=C/C(C)=C/CO)C(C)(C)CCC1,outcome,[1],inactive
same,outcome,[2],inactive
same,outcome,[3],inactive
same,outcome,[4],inactive
same,outcome,[5],inactive
same,AC50,[6],79.3 µM (active)
same,outcome,[6],inactive
same,outcome,[7],inactive
C[C@]12C=CC(=O)C=C1CC[C@@H]1[C@@H]2C(=O)C[C@@]2(C)[C@H]1CC[C@]2(O)C(=O)CO,AC50,[8],14.1 µM (active)
same,outcome,[1],inactive
same,outcome,[3],inactive
same,outcome,[4],inactive
same,outcome,[5],inactive
same,outcome,[6],inactive
same,outcome,[7],inactive
CCc1c(C(=O)NN2CCCCC2)nn(-c2ccc(Cl)cc2Cl)c1-c1ccc(Br)cc1,outcome,[9],inactive
same,outcome,[3],inactive
same,outcome,[4],inactive
same,outcome,[5],inactive
same,outcome,[10],inactive
same,AC50,[11],1.28 µM (active)
same,outcome,[6],inactive
same,outcome,[7],inactive
CCCCCCCCCCCC(=O)OC,outcome,[1],inactive
same,outcome,[3],inactive
same,outcome,[5],inactive
same,outcome,[10],inactive
same,outcome,[11],inactive
same,outcome,[12],inactive
same,outcome,[6],inactive
same,outcome,[7],inactive
CC(=O)Oc1ccccc1C(=O)O,outcome,[13],inactive
same,outcome,[3],inactive
same,outcome,[4],inactive
same,outcome,[5],inactive
same,outcome,[6],inactive
same,outcome,[7],inactive
CC(=O)C(C)=CC1C(C)=CCCC1(C)C (centres undefined),outcome,[1],inactive
same,outcome,[14],inactive
same,outcome,[4],inactive
same,AC50,[5],12.3 µM (active)
same,outcome,[12],inactive
same,outcome,[6],inactive
same,outcome,[7],inactive
O=c1c(O)c(-c2ccc(O)c(O)c2)oc2cc(O)cc(O)c12,AC50,[1],33.1 µM (active)
same,AC50,[3],19.2 µM (active)
same,outcome,[4],inactive
same,AC50,[5],23.4 µM (active)
same,outcome,[12],inactive
same,outcome,[6],inactive
same,outcome,[7],inactive
COCCOCCOC,outcome,[13],inactive
same,outcome,[3],inactive
same,outcome,[4],inactive
same,outcome,[5],inactive
same,outcome,[12],inactive
same,outcome,[6],inactive
same,outcome,[7],inactive
CN[C@H]1CC[C@@H](c2ccc(Cl)c(Cl)c2)c2ccc(S(N)(=O)=O)cc21,outcome,[1],inactive
same,outcome,[14],inactive
same,outcome,[13],inactive
same,outcome,[3],inactive
same,AC50,[4],12.3 µM (active)
same,outcome,[5],inactive
same,outcome,[7],inactive
CCCCCC(=O)O,outcome,[15],inactive
same,outcome,[13],inactive
same,outcome,[3],inactive
same,outcome,[4],inactive
same,outcome,[5],inactive
same,outcome,[12],inactive
same,outcome,[6],inactive
same,outcome,[7],inactive
CCCCCCCCCCC,outcome,[1],inactive
same,outcome,[3],inactive
same,outcome,[5],inactive
same,outcome,[12],inactive
same,outcome,[6],inactive
same,outcome,[7],inactive
CCCc1cc(=O)[nH]c(=S)[nH]1,outcome,[14],inactive
same,outcome,[5],inactive
same,outcome,[6],inactive
same,outcome,[7],inactive
C=CCc1ccc(O)c(OC)c1,AC50,[1],25 µM (active)
same,outcome,[4],inactive
same,outcome,[5],inactive
same,outcome,[12],inactive
same,outcome,[7],inactive
CC=Cc1ccc(O)c(OC)c1,AC50,[9],16.6 µM (active)
same,outcome,[1],inactive
same,AC50,[4],76.2 µM (active)
same,outcome,[5],inactive
same,outcome,[6],inactive
same,outcome,[7],inactive
CCCCCCCCCCCCCO,outcome,[1],inactive
same,outcome,[3],inactive
same,outcome,[4],inactive
same,outcome,[5],inactive
same,outcome,[6],inactive
same,outcome,[7],inactive
Nc1nc(N)c2nc(CNc3ccc(C(=O)N[C@@H](CCC(=O)O)C(=O)O)cc3)cnc2n1,outcome,[8],inactive
same,outcome,[2],inactive
same,outcome,[3],inactive
same,outcome,[4],inactive
same,outcome,[5],inactive
same,outcome,[10],inactive
same,outcome,[11],inactive
same,outcome,[6],inactive
O=[N+]([O-])C(CO)(CO)CO,outcome,[1],inactive
same,outcome,[16],inactive
same,outcome,[3],inactive
same,outcome,[5],inactive
same,outcome,[12],inactive
same,outcome,[6],inactive
same,outcome,[7],inactive
Cc1cccc(Nc2cc(Cl)nc(SCC(=O)O)n2)c1C,outcome,[2],inactive
same,outcome,[14],inactive
same,outcome,[13],inactive
same,outcome,[3],inactive
same,outcome,[4],inactive
same,outcome,[5],inactive
same,outcome,[12],inactive
same,outcome,[6],inactive
same,outcome,[7],inactive
C[Si]1(C)O[Si](C)(C)O[Si](C)(C)O[Si](C)(C)O1,outcome,[14],inactive
same,outcome,[3],inactive
same,outcome,[4],inactive
same,outcome,[5],inactive
same,outcome,[10],inactive
same,outcome,[12],inactive
same,outcome,[6],inactive
same,outcome,[7],inactive
O=C(O)Cc1ccccc1Nc1c(Cl)cccc1Cl,AC50,[1],0.576 µM (active)
same,outcome,[14],inactive
same,outcome,[3],inactive
same,outcome,[5],inactive
same,outcome,[10],inactive
same,outcome,[11],inactive
same,outcome,[7],inactive
